From PubChem BioAssay AID720541 (National Center for Advancing Translational Sciences (NCATS), 2013)
In all, about 1,300 compounds went through this assay and about 420 (32%) were called active. Another 32% or so got no clear call; they are omitted. This is one part of the list. Values without a mark were called inactive. Calls come from the whole dose curve; as a rule, active = well fitted inhibition curve with a large enough effect; inconclusive = small, poorly fitted or top-dose-only effect; inactive = no such curve, though single readings can be large or run the other way.

target: C-terminal-binding protein 1 (Homo sapiens) (UniProt Q13363); experiment: qHTS for Inhibitors of the Phosphatase Activity of Eya2: Carboxyl-terminal binding protein (CtBP) Counterscreen for Cherry-picked Compounds; settings: purified protein-protein binding, AlphaScreen, 3 h; series mostly up to 46.1 µM; activity change, negative = inhibition: at the top concentration; note: nearly all actives have a fitted effect of over 65% in size
Outline: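 AlphaScreen using 25 nM GST-E1A with 25 nM CtBP-6xHIS; compounds at 2.5 nM–46 uM final, 2 h at room temperature, then donor/acceptor beads (20 ug/mL) for 1 h in the dark. Signal normalized to E1A peptide inhibitor (maximum inhibition) and DMSO.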
% is set by controls: 0 for no effect and ±100 for the full control effect; potency is the fitted concentration of half-maximal effect.

SMILES	activity change, negative = inhibition	Potency
CCOc1ccc(Br)cc1S(=O)(=O)NC1CC(C)(C)NC(C)(C)C1	4.5%	
COc1ccc(Oc2nc(-c3ccccn3)ncc2OC)cc1		10.7 µM (active)
COc1cc(C(=S)N2CCOCC2)ccc1OC(=O)c1ccc([N+](=O)[O-])cc1[N+](=O)[O-]		10.7 µM (active)
NC(=O)c1nc(C(=O)N2CCCCC2)c2ccccc2n1	4.22%	
COc1cc(/C=C2/C=Cc3ccccc32)ccc1N(C)C		8.49 µM (active)
O=C1c2ccccc2C(=O)c2c(Nc3ccc(CCO)cc3)ccc(O)c21		6.01 µM (active)
N#Cc1c(N)n(-c2ccc(C(=O)O)cc2)c2nc3ccccc3nc12		12 µM (active)
S=C(NC1CC1)NC1CCCc2ccccc21 (stereo not drawn)	0.976%	
CCN(CC)CCNC(=O)c1ccc(N)cc1	3.53%	
COc1cc(NC(=O)c2cccs2)c(OC)cc1NC(=O)CCC(=O)Nc1ccc2ncccc2c1		1.69 µM (active)
COc1cccc(OC)c1C(=O)OCC(=O)NCC1CCCCC1	4.69%	
O=c1cc2oc3cc(O)c(O)cc3c(-c3ccccc3[N+](=O)[O-])c-2cc1O		9.53 µM (active)
O=C(Nc1nc2ccc(F)cc2s1)C1=NN(c2ccccc2)C(=O)CC1	-3.84%	
CCOc1ccccc1C(=O)OCC(=O)Nc1nnc(-c2ccccc2)o1		13.5 µM (active)
Cc1cc2nc(-c3ccco3)c(Cc3cccc(F)c3)n2c(C)c1Br	-24.9%	
CC(C)[C@H](NC(=O)c1ccccc1)C(=O)NC1CCCCCCC1	12.3%	
COc1ccc(CCn2c(=N)c(C(=O)NCc3ccco3)cc3c(=O)n4ccccc4nc32)cc1OC		9.53 µM (active)
COc1ccc(/C=C2\CCc3ccccc3C2=O)cc1CN1CCOCC1		13.5 µM (active)
Cc1ccc(C(=O)Oc2ccc(N3C(=O)CCC3=O)c(C)c2)cc1	-13.3%	
CC(=O)Oc1cccc2c1C(=O)c1c(OC(C)=O)cc(C(=O)O)cc1C2=O		12 µM (active)
CSc1nnc2c(n1)OC(C)=Nc1ccccc1-2		12 µM (active)
CCC(=O)NC(c1cccs1)c1cc(Cl)c2cccnc2c1O (stereo not drawn)		1.69 µM (active)

SMILES	activity change, negative = inhibition	Potency
CNc1ccc(C=C2c3ccccc3-c3ccccc32)cc1		12 µM (active)
Cc1ccc(NC(=O)COc2ccc(S(=O)(=O)N3CCOCC3)cc2)cc1	1.7%	
COc1ccc2c(c1)C=C/C2=C\c1ccc(N(C)C)cc1		6.75 µM (active)
Cc1c(NC(=O)c2ccco2)cccc1C(=O)NN1C(=O)c2ccccc2C1=O	-9.57%	
COc1ccc(N2CCN(Cc3ccc(Br)s3)CC2)cc1		15.1 µM (active)
O=C(CSc1nc2ccccc2n1CCc1ccccc1)c1ccc(O)c(O)c1	-27.5%	
Cc1nc(NC(=O)CSc2nnc(-c3ccccc3)c(-c3ccccc3)n2)c(Cl)cc1Cl	-28%	
COc1ccc(NC(=O)c2cc(S(=O)(=O)N3CCc4ccccc43)cn2C)cc1OC	4.75%	
CCOC(=O)c1c(C)oc2c1c(C=NCc1ccccn1)c(O)c1ccccc12		15.1 µM (active)
O=S(=O)(Nc1cccc2cccnc12)c1ccccc1Br		9.53 µM (active)
O=C(CSc1nnc2c(n1)[nH]c1ccccc12)Nc1ccc(S(=O)(=O)Nc2ncccn2)cc1		5.36 µM (active)
CCNc1ccc2noc3c2c1C(=O)c1ccccc1-3		7.57 µM (active)
CCCCOC(=O)CCCc1ccc([N+](=O)[O-])cc1[N+](=O)[O-]	-29.8%	
Nc1ccc2nc3c(=O)[nH]c(=S)[nH]c3nc2c1		3.79 µM (active)
Cc1ccc(C(=O)ON=C2CCN(c3ccc([N+](=O)[O-])cc3)CC2)cc1	-16.2%	
Cc1cc(C(=O)CSc2nc(N)cc(N)n2)c(C)n1C1CC1	-28.9%	
COc1ccc(OC)c(/C=C2\SC(=S)N(NS(=O)(=O)c3ccccc3)C2=O)c1	-14.7%	
Cc1cc(NC(=O)CSc2nnc(Nc3ccccc3F)s2)no1	3.43%	
COc1ccc(C(NC(C)=O)c2cc(Cl)c3cccnc3c2O)cc1OC (stereo not drawn)		1.69 µM (active)
C/C(=C1/C=Nc2ccccc21)c1ccc(N(C)C)cc1		16.9 µM (active)
Nc1nc2c(c(=O)[nH]1)C(c1ccccc1)C1=C(N2)c2ccccc2C1=O (stereo not drawn)		1.69 µM (active)
COC(=O)c1c(C)[nH]c(C(=O)C(C)OC(=O)C2CC(=O)N(c3ccc(C)cc3)C2)c1C (stereo not drawn)	-17.4%	

SMILES	activity change, negative = inhibition	Potency
CNc1ccc(/C=C2\C=Cc3ccccc32)cc1OC		8.49 µM (active)
O=C1/C(=C/c2ccco2)SC(=S)N1c1cccnc1		15.1 µM (active)
COc1cccc(-c2nnc(SCC(=O)Nc3cc(C)on3)o2)c1		12 µM (active)
COc1ccc(CC(CC(=O)O)C(=O)Nc2ccc(Cl)c(Cl)c2)cc1 (stereo not drawn)	47.3%	
N[C@@H](Cc1cnc[nH]1)C(=O)Nc1ccc2ccccc2c1		19 µM (active)
CCNC(=O)/C(C#N)=C/c1c(N2CCN(c3ccccc3)CC2)nc2c(C)cccn2c1=O		12 µM (active)
O=C(O)c1cccc(N2C(=O)c3cccc(Oc4ccc(Cl)cc4)c3C2=O)c1	8%	
CC1C(c2ccccc2)=Nn2c(=O)n(-c3ccccc3)c(=O)n21 (stereo not drawn)	-4.88%	
Cc1csc(NC(=O)c2cc(=O)[nH]c3ccccc23)n1		19 µM (active)
O=c1[nH]c(/C=C\c2ccc(O)cc2)nc(O)c1[N+](=O)[O-]	-9.35%	
Cc1ccc(Nc2nc(-c3cccnc3)nc3ccccc23)cc1	-23.4%	
C=C(CC[C@]12OC(C(=O)O)C(O)(C(=O)O)C(C(=O)O)(O1)C(OC(=O)/C=C/[C@@H](C)C[C@@H](C)CC)C2O)[C@@H](OC(C)=O)[C@H](C)Cc1ccccc1 (stereo partly drawn)	-7.4%	
COc1ccc(Nc2cc(C(=O)N3CCc4ccccc4C3)c3ccccc3n2)c(OC)c1	-28.5%	
NC(=O)C1CCN(CC(=O)Nc2ccc3c(c2)OCO3)CC1	56.5%	
Cc1nnc(NC(=O)CSc2ccc3nnc(-c4ccccn4)n3n2)s1	-31%	
O=C(CC(=O)c1c(F)cccc1Cl)c1ccccc1O	-17.1%	
COc1ccc(-c2nnc(NC(=O)c3ccc(S(=O)(=O)N(C)CC4CCCO4)cc3)o2)c(OC)c1 (stereo not drawn)		16.9 µM (active)
O=C(O)c1ccc(N/N=C/c2cc3cc4c(cc3nc2Cl)OCCO4)cc1	-22%	
COc1ccc(Nc2nc(C(C)(C)C)nc3c2nnn3Cc2ccccc2Cl)cc1OC	-19%	
O=C(O)c1ccc2c(=O)n3cc(C(=O)c4ccccc4O)cc(Cl)c3nc2c1		12 µM (active)
CN1C=C/C(=C\c2cc[n+](C)c3ccccc23)c2ccccc21		15.1 µM (active)
O=C(Oc1ccc(=O)n(-c2ccccc2)n1)c1ccc(F)cc1	7.08%	

SMILES	activity change, negative = inhibition	Potency
O=c1nc(-c2ccccc2)c2cc(Cl)ccc2[nH]1		13.5 µM (active)
Cc1ccc(Nc2nnc(SCC(=O)c3c(N)n(C4CC4)c(=O)[nH]c3=O)s2)cc1C	-9.32%	
O=C(Nc1ccccc1)c1ccc2nc(-c3ccco3)c(-c3ccco3)nc2c1		13.5 µM (active)
O=C(O)c1c2c(nc3ccc(S(=O)(=O)N4CCC(C(=O)NC5CCCC5)CC4)cc13)CCCCC2	-4.44%	
N#Cc1ccc(C(=O)N2CCC3CC2c2cc(-c4ccccc4)ccc23)cc1 (stereo not drawn)	-9.92%	
COc1ccc(Nc2nnc(-c3ccc(C(N)=O)cc3)c3ccccc23)cc1		4.78 µM (active)
COc1cc(C=NO)nc(-c2ccccn2)c1		1.07 µM (active)
Cc1cc(C)cc(C(=O)NC(=S)Nc2ccc3c(c2)OCCO3)c1	-1.79%	
CCOC(=O)CN1C(=O)/C(=C2\SC(=S)N(NC(=O)c3cccnc3)C2=O)c2ccccc21		13.5 µM (active)
CCCCC1=CC2=C(c3ccco3)C(=O)C(C)(OC(=O)c3ccc(OC)cc3)C(=O)C2=CN1CCc1ccccn1 (stereo not drawn)	-24.5%	
COc1cc2c(cc1N)-c1ccc(N)cc1C2=O		16.9 µM (active)
CCOc1cc(C(=O)NC(C)CCc2ccccc2)cc(OCC)c1OCC (stereo not drawn)	94%	
O=C(NCCC1=CCCCC1)c1[nH]c(C(F)(F)F)nc1-c1ccccc1	-26.7%	
Nc1[nH]nc2ncc3cc4ccccc4nc3c12		10.7 µM (active)
COc1cccc(/C=N/N2C(=O)CSC2=S)c1O		1.2 µM (active)
O=C(COC(=O)c1cc(S(=O)(=O)N2CCOCC2)ccc1O)Nc1ccc2c(c1)OCO2	-29.9%	
CN(C)c1ccc(/C=C/c2ccnc3ccc(-c4ccccc4)cc23)cc1		12 µM (active)
COc1cc(OC)c(OC)cc1CCC(C)NCCC(c1ccccc1)c1ccccc1 (stereo not drawn)		13.5 µM (active)
O=C(Nc1cc(S(=O)(=O)N2CCOCC2)ccc1Cl)c1cc(=O)c2ccccc2o1	-23.2%	
COc1cc(/C=C2\C(C)=C(C#N)c3nc(N)c(C#N)c(C)c32)ccc1OCC(=O)O		8.49 µM (active)
Cn1cc(SCC(=O)Nc2ccc3c(c2)OCCO3)c2ccccc21	-8.28%	
Cc1csc(NC(=O)CSc2ccc(-c3ccccn3)nn2)n1		4.26 µM (active)
